# According to ChEMBL document CHEMBL3988442, “University of Dundee, Small-Polar-MMV Screening Library” (2021):
# The whole screen tested about 48,000 compounds, of which about 13,000 (27%) showed an effect of 50% or more. The list shows a part of the results.
# Tested on: Wolbachia pipientis
# Experiment: Anti-Wolbachia Cell-Based Screen
# Assay type: functional
# Set-up: scale not given: in the data most compounds retested in dose-response had high values
# Details: 5 µM
row,SMILES,Percent Effect
1,CCCn1nnnc1CN(C)C(C)c1ccc(C)cc1 (centres undefined),0.6006%
2,CC(=O)c1cc(CN2CCCCC2c2nc3cc(F)ccc3[nH]2)cs1 (centres undefined),-8.075%
3,COc1ccc(-c2nc(CN3CCN(CCO)CC3)co2)cc1,6.071%
4,O=C(Nc1ccc(F)cc1F)N(CCC(F)(F)F)C[C@H](O)CO,-18.87%
5,Cc1nc(O)cc(CCNc2nccc(CCC(F)(F)F)n2)n1,19.69%
6,CCc1ncc2c(n1)CN(Cc1cccc3c1OCCO3)CC2,-19.5%
7,CC(C(=O)NCCc1ccc2c(c1)OCCO2)n1cncn1 (centres undefined),104.6%
8,C[C@]1(O)CN(Cc2ccc(C(=O)O)cc2)CC[C@@H]1Oc1cccc(F)c1,71.72%
9,O=C(O)C(F)(F)F.O=C(O)C(F)(F)F.O=C(O)c1c(-c2cncnc2)ncc2c1CCN(Cc1ccco1)C2,112.5%
10,c1cc(CNCC2CNc3ccnn3C2)cc(N2CCCCC2)n1 (centres undefined),12.93%
11,O=C(C(CNCc1ccsc1)c1ccccc1)N1CCOCC1 (centres undefined),2.12%
12,CCN1CCN(Cc2nc(CCc3ccccc3)n[nH]2)CC1,14.2%
13,COc1cc(CN2CCN(c3cccc(OC)c3)C(=O)C2)cc(OC)c1,-15.09%
14,Cc1cc(CCC(=O)N2CCOCC2)ccc1Br,7.033%
15,CCC(C(=O)NC)N(c1cccc(C)c1)S(C)(=O)=O (centres undefined),11.36%
16,Cn1cc(CN2CCc3ncnc(C4CCOC4)c3CC2)cn1 (centres undefined),2.928%
17,O=C(O)C1(O)CCN(c2ccc3cccc(Cl)c3n2)CC1,102.6%
18,CCCNC(=O)CN1CCN(Cc2csc(C(C)(C)C)n2)CC1,-11.65%
19,CC(C#N)CN(C)C(=O)CCNC(=O)OCC(F)(F)F (centres undefined),112.9%
20,COc1ccc(C)cc1CC(=O)Nc1cc(C)n[nH]1,4.97%
21,CCC(CNC(=O)C1CCC1)(OC)c1ccccc1 (centres undefined),-1.894%
22,CCCc1noc(CCCC(=O)N2CCCC(n3ccnc3C)C2)n1 (centres undefined),-4.622%
23,CN(C)c1ncc(-c2cc(C(=O)N3CCCC3)n(CC3CC3)c2)cn1,121.7%
24,CCS(=O)(=O)N1C[C@H]2CN(Cc3cccnc3)C(=O)[C@H]2C1.O=C(O)C(F)(F)F,-7.035%
25,O=C(Cc1cccnc1)N1CCCC2(CCN(C3CCOCC3)C2)C1.O=C(O)C(F)(F)F.O=C(O)C(F)(F)F (centres undefined),3.784%
26,O=C(c1ccc2c(c1)CCC2)N1CCn2ncnc2C1,98.73%

row,SMILES,Percent Effect
1,Cc1ncc(CN2CCN(c3ccc4nncn4n3)C(C)C2)s1 (centres undefined),100.4%
2,CC(C)NC(=O)N1CC[C@@H](N(C)C)[C@@H]1Cc1ccccc1.O=C(O)C(F)(F)F,0.7735%
3,Cc1ccc2ncnc(N3CCOCC3c3c(C)nn(C)c3C)c2c1 (centres undefined),-2.563%
4,O=C(O)C(F)(F)F.O=C(O)C(F)(F)F.c1c(CN2CCCC2)nc2n1CCN(C1CCOCC1)C2,102.1%
5,COc1ncc(CN2C[C@@H]3CC[C@@](O)(c4ccc(C)cn4)[C@@H]3C2)cn1.O=C(O)CC(O)(CC(=O)O)C(=O)O,114.7%
6,Nc1nc(CCCNC(=O)C2CCCN(Cc3ccco3)C2)cs1 (centres undefined),11.5%
7,COc1ccc(N2CCC(NCc3csc(C(C)C)n3)CC2)cc1,-0.6873%
8,COc1ccc(C(=O)N(C2CC2)C2CC(=O)NC2=O)cc1 (centres undefined),-6.531%
9,CN(C)c1ccccc1C(=O)N1CCCC(c2ccc(C(=O)O)cc2)C1 (centres undefined),127.7%
10,CCc1cc(C(=O)N2CCC3(CCCN(CC4CC4)C3=O)C2)cs1 (centres undefined),55.55%
11,CC(=O)N1CCCC(C(=O)NCc2noc(Cc3ccccc3)n2)C1 (centres undefined),10.7%
12,N#Cc1ccccc1C(=O)N1C[C@@H](CN2CCCCCC2)[C@@H](CO)C1,-2.218%
13,O=C(c1ccc2c(c1)COC2)N1CCCN(Cc2cscn2)CC1,97.01%
14,CCCC(=O)NCC(=O)NC1CC(C)(C)Cc2oc(C)cc21 (centres undefined),-3.424%
15,Cc1nc(CC(=O)N2CCCC2c2nc(-c3ccccc3)no2)cs1 (centres undefined),-0.9344%
16,COC(=O)c1cccn1C1CCN(C(=O)c2ccc(C)[nH]c2=O)CC1,102.8%
17,COCC(=O)N1CCC2(CCCN(Cc3cc(OC)ccc3F)C2)C1 (centres undefined),2.404%
18,Cc1nc(O)cc(C2CCCN2CCO)n1 (centres undefined),112.5%
19,CC(C)C1CN(C(=O)Nc2cnn(CC(F)F)c2)CCO1 (centres undefined),14.22%
20,N#Cc1cccnc1N1CCCC(CO)(Cc2cccc(Cl)c2)C1 (centres undefined),-4.475%
21,O=C(COCC1CC1)N1CCSCC1,-4.058%
22,Cc1cccc(CC(=O)N2CCCC(c3n[nH]c4nccnc34)C2)c1 (centres undefined),102.4%
23,O=c1ccc2c(n1CC1CC1)CCC(NS(=O)(=O)C1CC1)C2 (centres undefined),-36.22%
24,CC1CN(C)c2ccccc2CN1C(=O)c1ccncc1 (centres undefined),-3.17%
25,CCC(C)NC(=O)c1cccc(CNC(=O)CC(F)(F)F)c1 (centres undefined),4.521%
26,COCCN(Cc1cccc(OCCO)c1)Cc1ccccc1F,0.9238%

row,SMILES,Percent Effect
1,Cc1ccccc1N1CCN(C(=O)c2cnn(C(C)C)c2)C(C)C1 (centres undefined),2.986%
2,Cc1nc([C@H]2C[C@@H]3CCN(C(=O)c4ccnnc4)C[C@H]3O2)sc1C,-5.019%
3,Cc1csc(CCNC(=O)C2CCN(CC(N)=O)CC2)n1,-1.435%
4,O=c1cc2c(nn1CN1CCN(c3ccccc3)CC1)CCC2,10.03%
5,Cc1nsc(NC2CC(=O)N(C(C)(C)C)C2)n1 (centres undefined),-3.11%
6,CCc1ncnc2c1CCN(Cc1ccccn1)CC2.O=C(O)C(F)(F)F.O=C(O)C(F)(F)F,16.56%
7,CCCn1ccc(C(=O)N2CCC(C)CC2)n1,-7.324%
8,Cc1ncsc1-c1nnc(C2CCN(CC3CCCCC3)CC2)o1,-4.118%
9,CC(O)CC(C)(C)CNC(=O)NCc1cccc(-n2ccnc2)c1 (centres undefined),13.1%
10,Cn1c(=O)[nH]c2cc(C(=O)OCCCn3ccccc3=O)ccc21,-6.987%
11,CCn1ccnc1C1CCN(Cc2c(F)cccc2F)CC1,1.845%
12,COc1ccccc1CC(C)(C)NC(=O)CN(C)C(C)C,3.69%
13,CCOc1cc(/C=C/c2ncc(C(=O)O)s2)cc(Br)c1O,111.7%
14,CC(C)c1nnc(CNCC2CCCN2c2cccnn2)o1 (centres undefined),-19.57%
15,CC(=O)Nc1ccc(CNC(=O)CNCc2nnc(C)o2)cc1,-22.07%
16,O=C1CC2(CCN(c3nncs3)C2)CN1c1cncnc1 (centres undefined),102.2%
17,O=C(CN1CCCS1(=O)=O)Nc1ccc(OC(F)F)cc1,5.702%
18,CCCC1CCCN(Cc2csc(-c3cnn(C)c3)n2)CC1 (centres undefined),-16.04%
19,O=c1n(Cc2ncccn2)nc(C2CCNCC2)n1-c1ccccc1,0.768%
20,c1cnnc(N2CCCC2CNCc2nnc(C3CC3)o2)c1 (centres undefined),-1.218%
21,CNC(=O)c1sccc1S(=O)(=O)NC,-5.377%
22,O=C(c1ccc2cccc(F)c2n1)N1CCN(CCn2cccc2)CC1,4.444%
23,O=C(C1CCCCC1)N1CCCC2(CCN(c3cnccn3)CC2)C1.O=C(O)C(F)(F)F,1.174%
24,CN(CCOc1cccc(Cl)c1)Cc1nnc(C(C)(C)C)o1,-19.16%
25,Cc1nc(NCC2CCOCC2)cc(C2CCN2S(C)(=O)=O)n1 (centres undefined),108.2%
26,O=C1C(NCc2nnc3n2CCCC3)CCCN1c1cccc(F)c1 (centres undefined),-1.768%

row,SMILES,Percent Effect
1,c1cc(-c2cncc(C3CCNCC3)n2)n[nH]1,120.5%
2,CN(C)CC1CN(c2ccc(C#N)cn2)CCO1 (centres undefined),-4.596%
3,COC(=O)N1CCc2ccccc2C1C(=O)NCc1ccccn1 (centres undefined),-3.953%
4,CCCc1nnc(NCCc2noc(C3CC3)n2)o1,133.3%
5,CN1C(=O)C(c2cccnc2)CC12CCN(CCO)CC2 (centres undefined),110.9%
6,COc1c(CNC2CCCc3ccccc32)c(C)nn1C (centres undefined),-3.62%
7,CCn1cc(C(=O)N2C[C@H]3C[C@H](Oc4ccccc4)C[C@H]3C2)cn1,75.19%
8,CN(C)C(=O)N1C[C@@H]2CC[C@H](C1)N(C(=O)CCCn1cncn1)C2,-23.9%
9,COCc1nnn2c1CN(C(=O)c1c[nH]cn1)CCC2,-0.6058%
10,O=C(c1cn(-c2cc(N3CCOCC3)ncn2)cn1)N1CCSCC1,-13.27%
11,Cc1ccc(CNC(=O)Nc2nccs2)cn1,93.38%
12,Cc1ccc(N2CCCC3(CCN(C(=O)C4CC4)C3)C2)nn1 (centres undefined),2.415%
13,C=C(C)COc1ccccc1CNC(CC)c1ccnn1C (centres undefined),-26.14%
14,O=C(c1ccncc1)N1CCCn2nnc(Cn3cccn3)c2C1,4.632%
15,Cc1cc(C)c(C(=O)N2CCN(c3ncccc3C#N)CC2)c(=O)[nH]1,-2.204%
16,CN(Cc1ccco1)C1CCC12CCN(C(=O)N1CCCC1)CC2.O=C(O)C(F)(F)F (centres undefined),-11.51%
17,COc1cccc(CNC[C@H]2COCc3nc4cccnc4n32)n1,-3.627%
18,CCN(CC1CCOCC1)C(=O)CCNC(=O)c1ccccc1F,-3.146%
19,CN(CC(F)(F)F)C(=O)CNC(=O)Cc1cccc(O)c1,-3.923%
20,O=C(CNC(=O)c1c(F)cccc1Cl)Nc1ccc(F)cn1,-31.04%
21,CCn1nc(C)c2c1cnn2CC(=O)Nc1ccc(OC)cc1C,97.13%
22,O=C(NCC(O)c1ccc(F)c(F)c1)c1cccnc1OCC(F)(F)F (centres undefined),8.161%
23,Cc1cnc(C(=O)N2CCCC(c3c(C)c(=O)nc4n3CCC4)C2)cn1.Cl (centres undefined),99.49%
24,O=C(NCc1cn2c(n1)CN(CC1CCOCC1)CC2)C1CCC1.O=C(O)C(F)(F)F,-3.322%
25,Cc1noc(C)c1CC(=O)N1CC[C@@](C)(O)[C@H](Oc2ccccc2)C1,138.5%
26,CCc1nnc2n1CCN(Cc1noc(-c3cccc(C)c3)n1)C2,-12.68%
